The values that follow come from PubChem BioAssay AID651820 (National Center for Advancing Translational Sciences (NCATS), 2012).

Where “and” joins values, the source holds several entries; their conditions need not be identical. Equal entries are not always repeated. Screen size: about 340,000 compounds; about 12,000 (3.5%) were called active. Entries that show only a call come without a potency. About 18% were inconclusive and are not listed. The sample holds actives, similar compounds and a random draw of the others, so the mix is not that of the screen. Values without a mark were called inactive. Calls follow the shape of the dose curve; as a rule, active = well fitted inhibition curve with a large enough effect; inconclusive = small, poorly fitted or top-dose-only effect, or another doubt; inactive = no such curve, though single readings can be large or run the other way.
Potency is read from the fitted curve at half-maximal effect.

The experiment in a line: qHTS Assay for Inhibitors of Hepatitis C Virus (HCV). Particulars: Huh7.5.1 HCVcc-Cre infection, luciferase reporter, 44 h; series mostly up to 41.8 µM. In outline: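 1,000 cells/well; 4 h culture; + compound; + HCVcc-Cre (~0.5 moi); 44 h; luciferase substrate, RT 15 min; read 15 sec.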
As to `O=C(NCCSc1ncc(-c2ccccc2)[nH]1)c1ccco1`, the activity change, negative = inhibition was -7.56% [at 8.37 µM].

`CCCC(CNC(=O)COC(=O)C1=NNC(=O)CC1)c1ccc(Cl)cc1Cl` (stereo unspecified): the Potency entry is “inactive”.

As for `O=C(Nc1ccc(OC(F)(F)F)cc1)c1ccc2c(c1)no[n+]2[O-]`, the Potency was 31.6 µM (active).

With `CCC(=O)c1ccc(OCC(=O)N(CC)CC2COc3ccccc3O2)cc1` (stereo unspecified), the Potency entry is “inactive”.

With `CC(=O)C(CC(=O)N1CCCC1)C(=O)Nc1ccc(Cl)cc1` (stereo unspecified), the Potency result was “inactive”.

Take `CCCCCCCCn1c2c(c(=N)c3c1CCC3)CCCC2`: the Potency is 3.98 µM (active).

As for `Cc1occc1-c1nnc(SCC(=O)NC2(C#N)CCCC2)n1C`, the Potency result was “inactive”.

Regarding `O=C(NCC1(N2CCCCC2)CCCCC1)c1cccc(S(=O)(=O)Nc2ccccc2Cl)c1`, the Potency entry is “inactive”.

On to `COc1ccc(Cl)cc1NS(=O)(=O)c1cccc(C(=O)NC2CCC(O)CC2)c1` (stereo unspecified), for which the Potency result was “inactive”.

In the case of `COc1ccc(S(=O)(=O)N2C[C@H]3CON(C)[C@H]3C[C@H]2c2cccc(Br)c2)cc1`, the activity change, negative = inhibition was 28% [at 8.37 µM].

On to `Cc1ccc(C)c(N2CCN(C(=O)CCc3nc4ccccc4[nH]3)CC2)c1`, for which the activity change, negative = inhibition was 3.71% [at 8.37 µM].

As to `COc1ccc(NC(=O)CNc2cc(S(=O)(=O)N3CCOCC3)ccc2N2CCOCC2)c(OC)c1`, the Potency entry is “inactive”.

For the molecule `CN(Cc1ccc(CNC[C@H]2O[C@@H](n3cnc4c(N)ncnc43)[C@H](O)[C@@H]2O)o1)S(C)(=O)=O`, the Potency result is “inactive”.

Turning to `Cc1cccc(C)c1NC(=O)CN(C)C(=O)CCC(=O)c1ccccc1`, the Potency result is “inactive”.

`CN(C)CCn1c2c(c(SCC(=O)Nc3ccccc3C(F)(F)F)nc1=O)CCCC2`: the Potency result was “inactive”.

Regarding `O=C(CCl)Nc1ccc(Sc2ccc(NC(=O)CCl)cc2)cc1`, the Potency is 3.98 µM (active).

As for `COc1ccc(CCNC(=O)COC(=O)c2ncc(Cl)c(Cl)c2Cl)cc1OC`, the Potency entry was “inactive”.

As to `Cc1cc(C)cc(OCC(=O)OCC(=O)NC2CCCC2)c1`, the Potency result is “inactive”.

For the molecule `Oc1ccc(Br)cc1/C=N/Nc1ccccn1`, the Potency is 3.55 µM (active).

Take `NN=C(NN=Cc1ccccc1)c1ccccc1`: the Potency result is “inactive”.

In the case of `Cc1noc(C)c1NC(=O)Nc1ccc2c(c1)C(=O)N([C@H](C)CO)C[C@H](C)[C@@H](CN(C)C(=O)Nc1ccc(C(F)(F)F)cc1)O2`, the Potency is 3.98 µM (active).

For the molecule `C=CCCC(=O)Nc1nc(C)c(-c2csc(Nc3ccc(Cl)cc3)n2)s1`, the Potency was 11.2 µM (active).

Take `N#Cc1ccc(C(=O)OCC(=O)NC(=O)NC2CCCCC2)cc1`: the Potency entry was “inactive”.

For `CCOC(=O)[C@H]1[C@H]2COc3ccccc3[C@@H]2N2C(=O)CN(Cc3ccccc3)C(=O)[C@@]12C`, the Potency result was “inactive”.

Turning to `Cc1cccc(OCC(O)CN2CCN(CCN3C(=O)c4cccc5cccc(c45)C3=O)CC2)c1C` (stereo unspecified), the Potency was 8.91 µM (active).

`O=c1[nH]c(SCc2cccc(F)c2)nc2ccccc12`: the Potency entry is “inactive”.

As to `Cc1noc(C)c1S(=O)(=O)N(C)C[C@H]1Oc2c(NC(=O)Nc3ccc4c(c3)OCO4)cccc2C(=O)N([C@H](C)CO)C[C@@H]1C`, the Potency entry was “inactive”.

Consider `COc1ccccc1CNC(=O)CSc1nc(=O)n(Cc2ccncc2)c2c1CCC2`, for which the Potency entry was “inactive”.

Take `CC(Nc1nc(C(F)(F)F)nc2ccccc12)c1cccs1` (stereo unspecified): the Potency was 10 µM (active).

For `O=C(CSc1nc2cc3c(cc2c(=O)n1CCC1=CCCCC1)OCO3)NCc1ccco1`, the Potency entry was “inactive”.

As to `Cc1ccc(CN(C)CC(=O)Nc2cccc([N+](=O)[O-])c2)o1`, the Potency entry is “inactive”.

As to `Cc1nc2sc3c(c2c(=O)n1NC(=O)CCl)CCCC3`, the Potency entry was “inactive”.

Regarding `CN1CCN(c2ccc(NC(=O)c3ccc4c(c3)OCCO4)cc2Cl)CC1`, the Potency result is “inactive”.

Turning to `CC(C)(C)c1cc(C(=O)N/N=C/c2ccc([N+](=O)[O-])s2)n[nH]1`, the Potency is 25.1 µM (active).

`O=[N+]([O-])c1cc2ccccc2nc1-c1ccccc1`: the Potency entry was “inactive”.

For `O=C(CCNS(=O)(=O)c1ccc(Br)cc1)NCC1CCCO1` (stereo unspecified), the Potency entry is “inactive”.

Turning to `COc1cccc(OC)c1C(=O)NC(=S)N1C[C@H]2C[C@H](C1)c1cccc(=O)n1C2`, the Potency result was “inactive”.

On to `COc1ccc(/C=N/NS(=O)(=O)c2ccc(NC(C)=O)cc2)cc1`, for which the Potency entry was “inactive”.

For `COc1ccc(/C=C2/CCCc3ccccc3C2=O)cc1`, the Potency result was “inactive”.

For `CCc1c(Nc2ccccc2Cl)nc(N)[nH]c1=O`, the Potency result is “inactive”.

Turning to `COC(=O)C(C)Sc1nc2c(c(=O)n(C)c(=O)n2C)n1Cc1cccc(C)c1` (stereo unspecified), the Potency entry is “inactive”.

Consider `CCOc1ccc(C(CC(=O)O)NC(=O)Cc2ccccc2)cc1OC` (stereo unspecified), for which the Potency result is “inactive”.

With `O=C(O)c1ccc(S(=O)(=O)c2ccccc2)s1`, the Potency result is “inactive”.

As to `OC(Cn1c2ccccc2c2ccccc21)C[n+]1ccccc1` (stereo unspecified), the Potency result was “inactive”.

Turning to `O=c1c2ccccc2nc2n1C(CSc1ccc(Cl)cc1)CN2` (stereo unspecified), the Potency result is “inactive”.

Regarding `CC(C)c1ccc(S(=O)(=O)N2CCN(C(C)C(=O)NC3CCCC3)CC2)cc1` (stereo unspecified), the Potency result was “inactive”.

On to `CC(C#N)OC(=O)c1cccnc1SCC(=O)Nc1ccc2c(c1)OCO2` (stereo unspecified), for which the Potency result was “inactive”.

In the case of `COc1cccc(NC(=O)c2ccc(Cn3cc([N+](=O)[O-])cn3)o2)c1`, the Potency result is “inactive”.

As for `CC1CCCCC12NC(=O)N(CC(=O)Nc1ccc(S(=O)(=O)Nc3ncccn3)cc1)C2=O` (stereo unspecified), the Potency entry was “inactive”.

Consider `CC(=O)c1c(C)[nH]c(C(=O)OCC(=O)Nc2sc3c(c2C#N)CCCC3)c1C`, for which the Potency is 12.6 µM (active).

As for `COc1cccc(C(=O)NNC(=O)c2cccc(F)c2)c1`, the Potency entry was “inactive”.

Take `O=C1NC(c2ccccc2)Cc2ccncc21` (stereo unspecified): the Potency entry is “inactive”.

`O=C(NC(=O)c1ccccc1)NC(=O)c1ccccc1`: the Potency result is “inactive”.

Regarding `CCCCC[C@@H]1C=C(C(=O)O)[C@H](c2ccc(C#N)cc2)N1S(=O)(=O)c1ccc(C)cc1`, the Potency result was “inactive”.

Turning to `COc1ccc(-c2nc3cc(C)ccn3c2NC2CCCCC2)cc1SC1CCCCC1`, the Potency is 3.55 µM (active).

As for `CN(C)C(=O)CCc1ccc2c3c([nH]c2c1)[C@]1(C)[C@@H](C(=O)N2CCOCC2)C[C@H](CC(=O)NCCc2ccccn2)C(=O)N1CC3`, the Potency result was “inactive”.

For the molecule `CC(=O)c1c(C)[nH]c(C(=O)COC(=O)c2cccs2)c1C`, the Potency entry was “inactive”.

For `Cc1ccc(NC(=O)C2CC(=O)N(c3ccc4c(c3)OCCO4)C2)cc1S(=O)(=O)N1CCCCCC1` (stereo unspecified), the Potency was 10 µM (active).

As to `N#CC(Cc1cc2ccccc2n1S(=O)(=O)c1ccccc1)OCc1ccccc1` (stereo unspecified), the Potency entry is “inactive”.

As for `COc1cccc(NC(=O)c2ccc(S(=O)(=O)N(C)C)cc2)c1`, the Potency result is “inactive”.

With `C/C(=N\NC(=O)Cc1ccc(Br)cc1)c1cccnc1`, the Potency entry was “inactive”.

Turning to `C/C(CC(=O)Nc1ccc(N(C)C)cc1)=N\NC(=O)c1ccccc1F`, the Potency entry is “inactive”.

As to `O=S(=O)(Nc1ccc2ccccc2c1)N1CCCCC1`, the Potency entry was “inactive”.

In the case of `C=CCOc1cccc(C2C(C(=O)c3ccc(C)o3)=C(O)C(=O)N2c2nnc(C)s2)c1` (stereo unspecified), the Potency entry is “inactive”.

Consider `NS(=O)(=O)c1ccc(CNC(=S)NC(=O)c2ccco2)cc1`, for which the Potency result is “inactive”.

With `O=C1/C(=C/c2ccc3c(c2)OCO3)CCC/C1=C\c1ccc2c(c1)OCO2`, the Potency result is “inactive”.

Consider `CC(c1nnc(SCC(=O)Nc2sccc2C#N)n1-c1ccc(Cl)cc1)N(C)C` (stereo unspecified), for which the Potency is 22.4 µM (active).

With `CN(CCc1ccccc1)C(=O)c1cccc(NC(=O)Cc2cccc(NC(=O)C3CCCN(C(=O)CCc4ccccc4)C3)c2)c1` (stereo unspecified), the Potency is 0.794 µM (active).

For the molecule `CCOC(=O)c1ccccc1C(=O)N1CCOCCOCCOCC1`, the Potency result is “inactive”.

In the case of `O=C(OCC(=O)N1CCCCCC1)c1ccc(Cl)nc1`, the Potency result is “inactive”.

For the molecule `Cc1nnc(NC(=O)C(c2ccccc2)c2ccccc2)s1`, the Potency result is “inactive”.

For the molecule `CCOC(=O)C1(Cc2cccc(OC)c2)CCN(Cc2csc(C(C)=O)c2)CC1`, the Potency was 22.4 µM (active).

Take `COc1ccccc1NC(=O)CSc1nnc(Cc2cccn2C)n1-c1ccc(F)cc1`: the Potency result was “inactive”.

As to `CCN1C(=O)[C@@H]2[C@@H](c3ccc(-c4cccc(Cl)c4)cc3)N3CCC[C@@]3(C(=O)OC)[C@@H]2C1=O`, the Potency entry was “inactive”.

In the case of `Cc1ccc(S(=O)(=O)N2CCCCC2)cc1C(=O)N1CCN(CCO)CC1`, the Potency result is “inactive”.

With `CN(CCc1ccccc1)C(=O)c1cccc(NC(=O)Cc2cccc(NC(=O)C3CCCN(C(=O)C4CCC4)C3)c2)c1` (stereo unspecified), the Potency was 10 µM (active).

For the molecule `CCOc1cc(/C=N/Nc2cc(C)nc3ccc(C)cc23)ccc1O`, the Potency is 10 µM (active).

On to `O=c1c2ccccc2nc2n1C(CSc1ccc(F)cc1)CN2` (stereo unspecified), for which the Potency result is “inactive”.

Take `O=C(CC(O)(C(F)(F)F)C(F)(F)F)Nc1ccc(Cl)c(Cl)c1`: the Potency was 5.01 µM (active).

For `COc1cc(OC)cc(C(=O)Nc2ccc(S(=O)(=O)Nc3cc(C)on3)cc2)c1`, the Potency entry is “inactive”.

Consider `COc1ccc(S(=O)(=O)N(C)C[C@@H]2Oc3ccc(NS(=O)(=O)c4cn(C)cn4)cc3C(=O)N([C@@H](C)CO)C[C@@H]2C)cc1`, for which the Potency entry was “inactive”.

For `CCCOc1ccccc1C1CC(=O)Nc2cc3c(cc21)OCO3` (stereo unspecified), the Potency is 2.24 µM (active) and 3.55 µM (active).

For `O=C(CSc1c2c(nc3ccc(Cl)cc13)CCCC2)NCc1ccco1`, the Potency result was “inactive”.

In the case of `O=C(/C=C/c1cccc([N+](=O)[O-])c1)OCC(=O)N1CCOCC1`, the Potency result was “inactive”.

As for `Nn1c(SCC(=O)Nc2nccs2)nnc1-c1ccco1`, the Potency entry was “inactive”.

`Cc1ccc(S(=O)(=O)c2cc3c(=O)n4cccc(C)c4nc3n(CCc3ccccc3)c2=N)cc1C`: the Potency entry is “inactive”.

Turning to `CC1=CC(=NNS(=O)(=O)c2ccc([N+](=O)[O-])cc2)CC(C)(C)C1`, the Potency result was “inactive”.

As to `O=C(NN=CC=Cc1ccccc1)C(O)C(O)C(=O)NN=CC=Cc1ccccc1` (stereo unspecified), the Potency entry is “inactive”.

In the case of `COC(=O)COc1ccc(S(=O)(=O)Nc2ccc(NC(C)=O)cc2)cc1`, the Potency entry is “inactive”.

Consider `Cc1ccc(Nc2c3c(nc4ccccc24)CCC3)cc1`, for which the Potency result was “inactive”.

Consider `CC(C)c1cc(N=O)cc(C(C)C)c1O`, for which the Potency result is “inactive”.

On to `CNc1nc(=O)n(C2CCCO2)cc1C` (stereo unspecified), for which the Potency entry is “inactive”.

Turning to `O=C(CCNS(=O)(=O)c1ccccc1)NCCCc1ccccc1`, the Potency entry is “inactive”.

As to `CN(C)CCNC(=O)/C(=C/c1cccc([N+](=O)[O-])c1)NC(=O)c1ccccc1`, the Potency entry was “inactive”.

In the case of `COc1ccc(S(=O)(=O)N2CCN(c3cnccn3)CC2)cc1`, the Potency result is “inactive”.

Turning to `O=C(NCCc1ccccc1)C1CCN(S(=O)(=O)c2ccc(Br)s2)CC1`, the Potency entry is “inactive”.
